Our source for the growth values is PubChem BioAssay (NCI).

SMILES strings stand for the structures. About 83,000 compounds went through this panel and 20% of them were active in at least one assay; those are over-represented in the sample as a whole.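 Each cell line was grown in a 96-well plate and treated with one concentration of compound for 48 hours. Values below 10 were considered active.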 Calls of active or inactive are those of the source.

The first assay has as its system HOP-92 NSCLC. As to the kind of experiment: NCI-60 one-dose screen, 48 h (100 = growth as untreated, 0 = no growth, -100 = all killed). The conditions noted are these: 10 µM unless noted.
On to `O=C1COCCN1c1ccc(NCc2cn(C(=O)c3ccc(Cl)cc3)c3ccccc23)cc1`, for which the growth is 58.2% (inactive).
The same measure, in the same setting: the result for `COc1ccc(-c2cnc3ccccc3n2)cc1` reads 86.9% (inactive); that for `CCOC(=O)C1=C(N)Oc2c(sc3c(C)cccc23)C1c1ccc(OC)cc1` (stereo unspecified), 66.1% (inactive).
On the same count and under the same terms, the result for `FC(F)(F)c1cc(Nc2ccc3c(OCCCN4CCOCC4)cccc3n2)ccc1Cl` reads 60.2% (inactive); that for `COc1cc(C(=O)c2cc(C)c3[nH]c4ccc(O)cc4c3c2C)cc(OC)c1OC`, 32.2% (inactive).
With `Cc1ccc(C(=O)N/N=C/c2cccc(Oc3ccccc3)c2)cn1`, the growth is 71.6% (inactive).
For `CC(=O)CC(c1cccs1)c1c(-c2ccccc2)[nH]c2ccccc12` (stereo unspecified), the growth was 72.6% (inactive).
Regarding `NC(=O)C1(Nc2ccc(Br)cc2)CCCC1`, the growth was 110% (inactive).
On the same count and under the same terms, the same measure for `COc1ccc(-c2c(C(=O)NS(C)(=O)=O)n(Cc3cccc(C(F)(F)F)c3)c3ccccc23)cc1`: 62.2% (inactive); for `O=C1NC(=O)C(c2ccccc2)(c2ccccc2)N1Cc1cn(-c2c3ccccc3nc3ccccc23)nn1`: 67.3% (inactive).
The same measure, in the same setting: the result for `CCCCn1c(-c2ccc(C(=O)O/N=C(\N)c3ccc(OC)cc3)cc2)nc(-c2ccccc2)c1-c1ccccc1` reads -68.7% (active); that for `COc1cc(Nc2nc(NCCN)nc3cc[nH]c(=O)c23)cc(OC)c1`, 59.5% (inactive).
With `COc1ccc(-c2[nH]c3ccc(OC)cc3c2/C=C(\C#N)S(=O)(=O)c2ccccc2)cc1`, the growth is 29.2% (inactive).
Same read-out and setting: the result for `COc1ccc(C2=Nn3c(nnc3-c3cc(Cl)cc(Cl)c3Cl)SC2)cc1` reads 22.3% (inactive).
On the same count and under the same terms, the same measure for `COc1ccc(C(=S)N2CCN(c3cccc(C)c3)CC2)cc1OC`: 81% (inactive); for `COc1cc(CCCO)c(OC)c(OC)c1OC`: 100% (inactive).
On to `O=C(Nc1nc2ccc(F)cc2s1)c1cccnc1Nc1ccc(Cl)cc1Cl`, for which the growth was -6.79% (active).
Still for that read-out and setting: the result for `Cc1cccc2c3c(sc12)C(c1ccc(F)cc1)C(C#N)=C(N)O3` (stereo unspecified) reads 68.4% (inactive); that for `BrCCCc1n(Cc2ccc3ccccc3c2)c2ccccc2[n+]1Cc1ccc2ccccc2c1`, -77% (active).
Take `CCOC(=O)Cn1c(C)c(/C=N/NC(=O)c2cc3c(ccc4ccccc43)o2)c2ccccc21`: the growth is 60.5% (inactive).
`CCOC(=O)c1sc2ncc(-c3ccc(OC)cc3)n2c1C`: the growth was 92.6% (inactive).
The same measure, in the same setting: the same measure for `O=c1c2cccc(F)c2sc2c(NCCCNCCO)nc3ccccc3c12`: 15.4% (inactive); for `CNCCCNc1nc2ccccc2c2c(=O)c3cc(F)ccc3sc12`: 28.9% (inactive); for `CC(=O)OC[C@H]1OC(Sc2sc(C(=O)c3ccc(Cl)cc3)c(N)c2-c2nc3ccccc3s2)[C@H](OC(C)=O)[C@@H](OC(C)=O)[C@@H]1OC(C)=O` (stereo partly specified): 93.7% (inactive).
The same measure, in the same setting: the same measure for `OC(c1ccccc1)C(NC(Cc1ccccc1)c1ccccc1)c1ccccc1` (stereo unspecified): 65.3% (inactive); for `CCOC(=O)c1cn2ncnc(Oc3ccc(NC(=O)NCCN(C)C)c(Cl)c3)c2c1C`: 44.8% (inactive).
`Cc1nc2ccccc2c(/C=C/c2ccccc2)c1C(=O)/C=C/c1ccc(C(F)(F)F)cc1`: the growth is -64.8% (active).
With `Cc1[nH]c(C(=O)Nc2ccc(C(=O)NCCN)cc2OC(C)C)c(Cl)c1Cl`, the growth was 29.7% (inactive).
Still for that read-out and setting: the result for `CN1CCN(c2ccc(-c3cnc4c(-c5csc6ccccc56)cnn4c3)cc2)CC1` reads 0.36% (active); that for `c1ccc(-c2nc3sc(-c4ccccc4)cn3n2)cc1`, 74.4% (inactive).
As to `COc1c(B(O)O)cc(F)cc1-c1nc2ccc3[nH]ncc3c2c2c1CCCC2`, the growth is 19.7% (inactive).
For the compound `CNCCCC12CCC(c3ccccc31)c1ccccc12`, the growth was 48.5% (inactive).
Still for that read-out and setting: the same measure for `C=C1C(=O)O[C@H]2[C@H]1CC/C(COC(=O)C(C)c1ccc(CC(C)C)cc1)=C\CC[C@@]1(C)O[C@@H]21` (stereo partly specified): -26.8% (active); for `CC1=C(C)C(=O)C(Nc2cccc(C(=O)OC(C)(C)C)c2)=C(Br)C1=O`: -32.5% (active).
For `COc1ccc(C2CC(c3ccc(Nc4ccnc5cc(Cl)ccc45)cc3)=NN2C=O)cc1` (stereo unspecified), the growth was 48.3% (inactive).
Same read-out and setting: the result for `Cc1nc(NC(=O)COc2ccc(/C=C3\Cc4ccc(Cl)cc4C3=O)cc2)sc1C` reads 88.9% (inactive); that for `Cc1ccc2c(-c3cc(-c4ccccc4)nc(N)c3C#N)cc(=O)oc2c1`, 92.3% (inactive); that for `CN(C)c1ccc(/C=N\Nc2cc(=O)[nH]c3ccc(Cl)cc23)cc1`, 82.2% (inactive).

Another assay relates to NCI-H522 lung. The description is as above. The conditions noted are these: 10 µM unless noted.
For the compound `O=C1COCCN1c1ccc(NCc2cn(C(=O)c3ccc(Cl)cc3)c3ccccc23)cc1`, the growth was 65.6% (inactive).
Regarding `COc1ccc(-c2cnc3ccccc3n2)cc1`, the growth is 80.2% (inactive).
In the case of `CCOC(=O)C1=C(N)Oc2c(sc3c(C)cccc23)C1c1ccc(OC)cc1` (stereo unspecified), the growth is 17.1% (inactive).
On the same count and under the same terms, the same measure for `FC(F)(F)c1cc(Nc2ccc3c(OCCCN4CCOCC4)cccc3n2)ccc1Cl`: 49.5% (inactive); for `COc1cc(C(=O)c2cc(C)c3[nH]c4ccc(O)cc4c3c2C)cc(OC)c1OC`: 33.7% (inactive); for `Cc1ccc(C(=O)N/N=C/c2cccc(Oc3ccccc3)c2)cn1`: 31.5% (inactive).
Still for that read-out and setting: the same measure for `CC(=O)CC(c1cccs1)c1c(-c2ccccc2)[nH]c2ccccc12` (stereo unspecified): 80.6% (inactive); for `NC(=O)C1(Nc2ccc(Br)cc2)CCCC1`: 92.9% (inactive); for `COc1ccc(-c2c(C(=O)NS(C)(=O)=O)n(Cc3cccc(C(F)(F)F)c3)c3ccccc23)cc1`: 80.8% (inactive).
Regarding `O=C1NC(=O)C(c2ccccc2)(c2ccccc2)N1Cc1cn(-c2c3ccccc3nc3ccccc23)nn1`, the growth is 15.9% (inactive).
`CCCCn1c(-c2ccc(C(=O)O/N=C(\N)c3ccc(OC)cc3)cc2)nc(-c2ccccc2)c1-c1ccccc1`: the growth is -63.2% (active).
As to `COc1cc(Nc2nc(NCCN)nc3cc[nH]c(=O)c23)cc(OC)c1`, the growth is 72.9% (inactive).
Regarding `COc1ccc(-c2[nH]c3ccc(OC)cc3c2/C=C(\C#N)S(=O)(=O)c2ccccc2)cc1`, the growth is 34.5% (inactive).
For `COc1ccc(C2=Nn3c(nnc3-c3cc(Cl)cc(Cl)c3Cl)SC2)cc1`, the growth is -17.8% (active).
Consider `COc1ccc(C(=S)N2CCN(c3cccc(C)c3)CC2)cc1OC`, for which the growth was 22.8% (inactive).
Same read-out and setting: the same measure for `COc1cc(CCCO)c(OC)c(OC)c1OC`: 106% (inactive); for `O=C(Nc1nc2ccc(F)cc2s1)c1cccnc1Nc1ccc(Cl)cc1Cl`: 31.8% (inactive); for `Cc1cccc2c3c(sc12)C(c1ccc(F)cc1)C(C#N)=C(N)O3` (stereo unspecified): 13.6% (inactive).
For the compound `BrCCCc1n(Cc2ccc3ccccc3c2)c2ccccc2[n+]1Cc1ccc2ccccc2c1`, the growth is -52.3% (active).
On to `CCOC(=O)Cn1c(C)c(/C=N/NC(=O)c2cc3c(ccc4ccccc43)o2)c2ccccc21`, for which the growth is -25.5% (active).
`CCOC(=O)c1sc2ncc(-c3ccc(OC)cc3)n2c1C`: the growth is 74.7% (inactive).
Regarding `O=c1c2cccc(F)c2sc2c(NCCCNCCO)nc3ccccc3c12`, the growth is 44.4% (inactive).
The same measure, in the same setting: the same measure for `CNCCCNc1nc2ccccc2c2c(=O)c3cc(F)ccc3sc12`: 24.8% (inactive); for `CC(=O)OC[C@H]1OC(Sc2sc(C(=O)c3ccc(Cl)cc3)c(N)c2-c2nc3ccccc3s2)[C@H](OC(C)=O)[C@@H](OC(C)=O)[C@@H]1OC(C)=O` (stereo partly specified): 88.1% (inactive); for `OC(c1ccccc1)C(NC(Cc1ccccc1)c1ccccc1)c1ccccc1` (stereo unspecified): 67.1% (inactive).
In the case of `CCOC(=O)c1cn2ncnc(Oc3ccc(NC(=O)NCCN(C)C)c(Cl)c3)c2c1C`, the growth is 87.9% (inactive).
The same measure, in the same setting: the result for `Cc1nc2ccccc2c(/C=C/c2ccccc2)c1C(=O)/C=C/c1ccc(C(F)(F)F)cc1` reads -1.91% (active); that for `Cc1[nH]c(C(=O)Nc2ccc(C(=O)NCCN)cc2OC(C)C)c(Cl)c1Cl`, -6.73% (active); that for `CN1CCN(c2ccc(-c3cnc4c(-c5csc6ccccc56)cnn4c3)cc2)CC1`, -60.8% (active).
As for `c1ccc(-c2nc3sc(-c4ccccc4)cn3n2)cc1`, the growth was 80.8% (inactive).
Same read-out and setting: the same measure for `COc1c(B(O)O)cc(F)cc1-c1nc2ccc3[nH]ncc3c2c2c1CCCC2`: 13.1% (inactive); for `CNCCCC12CCC(c3ccccc31)c1ccccc12`: 88.8% (inactive); for `C=C1C(=O)O[C@H]2[C@H]1CC/C(COC(=O)C(C)c1ccc(CC(C)C)cc1)=C\CC[C@@]1(C)O[C@@H]21` (stereo partly specified): -63.8% (active).
Same read-out and setting: the result for `CC1=C(C)C(=O)C(Nc2cccc(C(=O)OC(C)(C)C)c2)=C(Br)C1=O` reads 67.4% (inactive).
For `COc1ccc(C2CC(c3ccc(Nc4ccnc5cc(Cl)ccc45)cc3)=NN2C=O)cc1` (stereo unspecified), the growth was 67.3% (inactive).
Still for that read-out and setting: the result for `Cc1nc(NC(=O)COc2ccc(/C=C3\Cc4ccc(Cl)cc4C3=O)cc2)sc1C` reads 78.9% (inactive).
For `Cc1ccc2c(-c3cc(-c4ccccc4)nc(N)c3C#N)cc(=O)oc2c1`, the growth is 68.1% (inactive).
As to `CN(C)c1ccc(/C=N\Nc2cc(=O)[nH]c3ccc(Cl)cc23)cc1`, the growth was 86.1% (inactive).
